Screening data (PubChem)
Cruzain Triton – blocks cruzain activity in presence of Triton detergent; P25779; purified cruzain, Z-FR-AMC fluorescence, 0.01% Triton; Potency, µM, for the others: max response, negative = inhibition, most hits filed as inhibitors; 0.43% of 200,000 active;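 further: plate controls were neutral wells for no effect and buffer without enzyme for full effect; nearly all actives have a fitted effect of over 40% in size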
Target sequence (P25779 123-467 limits assumed): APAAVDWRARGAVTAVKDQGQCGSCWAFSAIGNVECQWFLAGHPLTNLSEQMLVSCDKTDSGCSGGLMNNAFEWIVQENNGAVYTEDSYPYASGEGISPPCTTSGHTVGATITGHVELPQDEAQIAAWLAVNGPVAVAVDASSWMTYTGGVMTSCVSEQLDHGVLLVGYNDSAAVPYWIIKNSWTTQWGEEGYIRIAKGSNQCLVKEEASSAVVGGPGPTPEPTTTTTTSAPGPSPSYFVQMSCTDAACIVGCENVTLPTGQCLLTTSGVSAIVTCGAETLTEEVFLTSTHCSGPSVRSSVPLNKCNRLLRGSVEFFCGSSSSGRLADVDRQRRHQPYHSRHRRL
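Read-out: AMC fluorescence (360 nm excitation, 450 nm emission), four reads over 2 min, first-to-third difference used. Conditions: cruzain 1.5 nM, Z-FR-AMC 2 uM, pH 5.5 acetate, 5 mM DTT, 0.01% Triton X-100.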
Cruzain noTriton – blocks cruzain activity in detergent-free assay; 2.3% of 200,000 active; P25779; purified cruzain, Z-FR-AMC fluorescence, no detergent; Potency, µM, for the others: max response, negative = inhibition, usual class: inhibitors; AID 1476;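 further: plate controls were enzyme without inhibitor for no effect and buffer without enzyme for full effect; nearly all actives have a fitted effect of over 40% in size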
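Purified cruzain at 1.5 nM, pre-incubated 15 min with compound at room temperature in 100 mM sodium acetate pH 5.5, 5 mM DTT, 0.00005% Triton X-100. Reaction started with 2 uM Z-FR-AMC; AMC fluorescence increase over 60 s gives rate.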
* hit, by the source's call; u = inconclusive. Shown are actives, neighbours in structure and some others; about 2.6% of the full set was active somewhere. The call rests on the fitted dose curve; in most records, active means well fitted curve in the direction sought with a large enough effect; inconclusive means small, poorly fitted or top-dose-only effect, or another doubt; inactive means no such curve, though single readings can be large; an effect the other way counts as inactive or inconclusive. Potency means the concentration at half of the fitted maximal effect.

SMILES	Cruzain Triton	Cruzain noTriton
O=S(=O)(Nc1ccc2c(c1)nc1n2CCN(Cc2ccccc2)C1)c1ccc(Cl)cc1	-3%	25µM*
O=C(Cc1cccs1)N/N=C/C(Br)=C/c1ccccc1	1%	16µM*
Cc1cc(Br)ccc1NC(=O)CSc1c2c(nc3ccccc13)CCC2	1%	u
CCOC(=O)c1ccc(NC(=O)c2ccc3c(c2)c(C)c(C)n3Cc2ccc(F)cc2)cc1	1%	7.9µM*
COc1ccc(NC(=O)CSC2=Nc3ccccc3C3=NC(Cc4ccccc4)C(=O)N23)cc1Cl (stereo unspecified)	-4%	16µM*
CCOc1ccc(N(C(=O)c2ccc(Cl)cc2)S(=O)(=O)c2ccc3c(c2)n(C)c(=O)n3C)cc1	1%	-2%
CCCCCCOc1ccc(C2C(=O)N(C3CCCCC3)CC(=O)N2CCC)cc1 (stereo unspecified)	0%	u
Cc1ccc(S(=O)(=O)c2nnn3c2nc(N2CCC(C)CC2)c2cc(Cl)ccc23)cc1C	-4%	u
CCOC(=O)c1c(-c2ccc(C)o2)csc1NC(=S)NC(=O)c1ccccc1Br	-3%	32µM*
COc1ccc(-c2c3c([nH]c(=S)c2C#N)CCC3)cc1	-1%	16µM*
COc1cccc(NC(=O)N(Cc2c[nH]c3ccccc23)C2CCCCC2)c1	-19%	11%
O=C(CCCc1nc(-c2ccccc2)no1)Nc1cc(C(F)(F)F)cc(C(F)(F)F)c1	-13%	-10%
Cc1cccc(C)c1NC(=O)C(=O)NCC(c1ccc2c(c1)OCO2)N1CCN(C)CC1 (stereo unspecified)	-1%	-1%
CCCCc1ccc(N=N/C(C(=O)Nc2ccc(NC(C)=O)cc2OC)=C(/C)O)cc1	10µM*	15%
CCOC(=O)/C(C#N)=N/Nc1ccc(S(=O)(=O)N2CCc3ccccc32)cc1	-7%	25µM*
O=C(CNc1ccccc1)N/N=C/c1ccc([N+](=O)[O-])cc1	-4%	-1%
CC(=O)Nc1ccc(S(=O)(=O)N2CCC(c3nnnn3-c3ccccc3)CC2)cc1	-2%	11%
Cc1cn(C2OC(COC(=O)c3ccccc3)C(OC(=O)c3ccccc3)C2OC(=O)c2ccccc2)c(=O)[nH]c1=O (stereo unspecified)	-1%	u
COc1cccc(CN(C(=O)c2cccc(C)c2)C2CCS(=O)(=O)C2)c1 (stereo unspecified)	-1%	-3%
Cc1cc(Nc2sc(C(=O)c3ccc(F)cc3)c(N)c2C(=O)Nc2ccc(F)cc2)ccc1Cl	-6%	u
COc1ccccc1NC(=O)Cn1c(=O)n(CCc2c[nH]c3ccccc23)c(=O)c2cccnc21	-3%	20µM*
O=C(CSc1nnnn1-c1ccc2c(c1)OCCO2)c1cccc2c1OCCO2	0%	25µM*
COc1ccc(C(=O)NCC(c2cccnc2)N2CCN(c3ccc(F)cc3)CC2)cc1 (stereo unspecified)	-12%	u
CCc1ccc(NC(=O)N2CCN(Cc3cc(=O)n4nc(-c5ccccc5OC)sc4n3)CC2)cc1	2%	11%
COc1cccc(CNC(=O)c2ccc(NC(=O)N3CCCCc4ccccc43)cc2)c1	0%	-5%
SMILES	Cruzain Triton	Cruzain noTriton
Cc1ccc(-c2csc(NC(=O)c3cccc(S(=O)(=O)N4CCN(C)CC4)c3)n2)cc1	-13%	-4%
COc1cccc(C(=O)N2CC(=O)Nc3ccc(C)cc3C2c2ccc(F)cc2)c1OC (stereo unspecified)	-2%	-1%
CCc1cccc(CC)c1NC(=O)COC(=O)c1cccc(S(=O)(=O)N2CCc3ccccc3C2)c1	-6%	2%
CCCCn1c(SCC(=O)NCc2ccco2)nc2c(sc3ccccc32)c1=O	-2%	10µM*
O=C(Nc1cccc2cccc(NC(=O)c3ccco3)c12)c1ccco1	-2%	25µM*
O=C1OCCN1C(=O)[C@H]1[C@H](c2ccccc2)C(c2ccccc2)=NN1c1ccc(Br)cc1	-5%	20µM*
Cc1cccc(C)c1NC(=O)COC(=O)c1ccc(N2CCCC2)c([N+](=O)[O-])c1	-2%	10µM*
CC(=O)Nc1ccc(OC(=O)c2cc3cc(Br)cc(Br)c3oc2=O)cc1	-1%	20µM*
CC(C)Cc1nn2cc(-c3cccc(Br)c3)nc2s1	-6%	2%
CCCCOc1ccc(OC(=O)c2sc3ncn(Cc4cccc(F)c4)c(=O)c3c2C)cc1	0%	10%
COC(=O)c1c(C)nn(-c2ccc(F)cc2)c1-n1cccc1	-3%	0%
O=C(Cn1c(=O)n(Cc2nc(-c3ccccc3)no2)c(=O)c2cc3c(cc21)OCO3)Nc1ccccc1	-4%	u
O=[N+]([O-])c1ccc(O)c(N=Cc2sc3ccccc3c2O)c1	-9%	13µM*
Cc1ccc(-n2nc(CO)c(C(=O)NCCCc3ccccc3)n2)cc1C	-3%	-1%
CNC(=O)c1ccc2nc(Cc3ccccc3)oc2c1	-1%	4%
Cc1ccc(OCc2nnc(NC(=O)Cc3cccs3)s2)cc1	4%	u
Cn1nc(-c2ccccc2)c(CSc2ccccc2Cl)c1Cl	3%	0%
CCc1ccccc1NC(=O)Cn1cc2c(n1)CCC(C)C2 (stereo unspecified)	-4%	27%
